Several values for one entry are separate records, joined by “and”; a condition that tells them apart may be missing. Equal values may be shown once. Records with an inconclusive call do not appear. A structure can be active in one record and inactive in another. Activity calls are given as the source filed them. Unless noted, calls follow the shape of the dose curve; as a rule, active = well fitted curve in the direction sought with a large enough effect; inconclusive = small, poorly fitted or top-dose-only effect, or another doubt; inactive = no such curve, though single readings can be large; an effect the other way counts as inactive or inconclusive.
% is scaled to controls: 0 for no effect and ±100 for the full control effect; potency is read from the fitted curve at half-maximal effect.

Sequence of Cytochrome P450 2C9 (Homo sapiens) (P11712 whole entry, looked up): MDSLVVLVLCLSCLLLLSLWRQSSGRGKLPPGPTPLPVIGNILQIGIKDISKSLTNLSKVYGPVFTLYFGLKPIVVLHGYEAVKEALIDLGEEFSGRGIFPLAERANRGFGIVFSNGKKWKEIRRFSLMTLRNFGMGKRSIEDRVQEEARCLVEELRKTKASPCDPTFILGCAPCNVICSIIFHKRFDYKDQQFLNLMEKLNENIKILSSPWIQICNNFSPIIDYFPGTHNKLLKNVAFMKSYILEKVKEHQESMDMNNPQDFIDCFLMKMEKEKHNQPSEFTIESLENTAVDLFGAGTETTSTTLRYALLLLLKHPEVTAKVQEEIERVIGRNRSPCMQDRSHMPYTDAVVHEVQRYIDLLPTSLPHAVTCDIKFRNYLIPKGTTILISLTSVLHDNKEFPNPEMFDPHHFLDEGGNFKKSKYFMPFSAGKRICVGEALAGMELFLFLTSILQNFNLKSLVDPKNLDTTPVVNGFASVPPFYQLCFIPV

The first assay concerns the target Cytochrome P450 2C9 (Homo sapiens) (UniProt P11712). Nature of the assay: Cytochrome P450 family 2 subfamily C member 9 (CYP2C9) small molecule antagonists: luciferase biochemical (cell-free) qHTS assay (AID 1645842; active = well fitted curve in the direction sought with a large enough effect in the repeat runs; an effect the other way counts as inactive or inconclusive; also: nearly all actives have a fitted effect of over 55% in size). Particulars: P450-Glo CYP2C9 enzyme assay, luciferin luminescence; series mostly up to 57.4 µM; activity change, negative = inhibition: at the top concentration. The method, boiled down: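 P450-Glo CYP2C9 system: proluciferin substrate with enzyme in mix containing 0.4% BSA, 10 min at room temperature, then NADPH regeneration solution added and incubated 1 h at 37C. Detection reagent stopped reaction; luminescence read after 20 min as RLU.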
For orientation: In qHTS, concentration-response curves come from the screen itself.
As for `COc1ccc2c(c1)C(=O)N(CCc1ccc(S(=O)(=O)NC(=O)NC3CCCCC3)cc1)C(=O)C2(C)C`, the Potency was 13.8 µM (active).

On to `CN(C)CCCN1c2ccccc2CCc2ccccc21`, for which the “activity change, negative = inhibition” value was 17.1% (inactive).

Take `CCN(CC)CCNC(=O)c1c(C)[nH]c(/C=C2\C(=O)Nc3ccc(F)cc32)c1C`: the “activity change, negative = inhibition” value was 11% (inactive).

Take `CCCc1c(OCCCCc2nn[nH]n2)ccc(C(C)=O)c1O`: the Potency is 0.138 µM (active).

For `CSc1ccc2c(c1)N(CCC1CCCCN1C)c1ccccc1S2` (centres undefined), the “activity change, negative = inhibition” value is -1.39% (inactive).

Turning to `CC(=O)Oc1c(C)c(C)c2c(c1C)CC[C@@](C)(CCC[C@H](C)CCC[C@H](C)CCCC(C)C)O2`, the “activity change, negative = inhibition” value is -4.87% (inactive).

Take `CC(C(O)c1ccc(O)cc1)N1CCC(Cc2ccccc2)CC1` (centres undefined): the “activity change, negative = inhibition” value is 14.3% (inactive).

As for `CN1CCOC(c2ccccc2)c2ccccc2C1` (centres undefined), the “activity change, negative = inhibition” value was 14.5% (inactive).

On to `CNCC(O)c1ccc(O)c(O)c1` (centres undefined), for which the “activity change, negative = inhibition” value is 4.11% (inactive).

Regarding `NCCNCCNCCN`, the “activity change, negative = inhibition” value is 0.851% (inactive).

For the next assay, the target named is Papain (Carica papaya) (UniProt P00784). Nature of the assay: Primary qHTS assay for inhibitors of the protease papain (AID 1645873).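 Also: papain turnover of Z-FR-AMC read as the AMC fluorescence gain over 10 min.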 Particulars: papain Z-FR-AMC cleavage, AMC fluorescence; series mostly up to 49.8 µM; activity change, negative = inhibition: at the top concentration.
Sequence of Papain (Carica papaya) (P00784 whole entry, looked up): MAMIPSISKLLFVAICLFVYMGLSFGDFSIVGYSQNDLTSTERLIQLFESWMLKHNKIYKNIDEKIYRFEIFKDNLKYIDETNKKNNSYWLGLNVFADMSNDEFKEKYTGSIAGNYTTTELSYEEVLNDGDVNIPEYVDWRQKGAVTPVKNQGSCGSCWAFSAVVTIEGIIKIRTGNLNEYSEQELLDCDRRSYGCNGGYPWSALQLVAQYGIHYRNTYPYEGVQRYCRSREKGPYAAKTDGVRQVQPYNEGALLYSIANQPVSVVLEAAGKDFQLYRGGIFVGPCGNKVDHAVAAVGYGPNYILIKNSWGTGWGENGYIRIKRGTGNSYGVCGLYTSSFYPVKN
For the compound `COC(=O)C1=C(C)NC(C)=C(C(=O)OC)C1c1ccccc1[N+](=O)[O-]`, the “activity change, negative = inhibition” value is 350% (inactive).

In the case of `CN(C)CCOC(C)(c1ccccc1)c1ccccn1` (centres undefined), the “activity change, negative = inhibition” value was 6.93% (inactive).

For `CC(C)c1c(C(=O)Nc2ccccc2)c(-c2ccccc2)c(-c2ccc(F)cc2)n1CC[C@@H](O)C[C@@H](O)CC(=O)O`, the “activity change, negative = inhibition” value was -8.37% (inactive).

As for `CSc1ccc2c(c1)N(CCC1CCCCN1C)c1ccccc1S2` (centres undefined), the “activity change, negative = inhibition” value is 2.79% (inactive).

Regarding `CC(C)(C(=O)O)c1ccc(C(O)CCCN2CCC(C(O)(c3ccccc3)c3ccccc3)CC2)cc1` (centres undefined), the “activity change, negative = inhibition” value is -6.03% (inactive).

As for `CC(C)NC[C@H](O)c1ccc(O)c(O)c1`, the Potency was 1.12 µM (active) and inactive.

As for `CC(C(O)c1ccc(O)cc1)N1CCC(Cc2ccccc2)CC1` (centres undefined), the “activity change, negative = inhibition” value is -7.29% (inactive).

As to `C[C@]12CC[C@@H]3c4ccc(O)cc4CC[C@H]3[C@@H]1CCC2=O`, the “activity change, negative = inhibition” value was -9.45% (inactive).

In the case of `CC(C)(C)c1onc(OCP(=O)(O)O)c1CC(N)C(=O)O` (centres undefined), the “activity change, negative = inhibition” value was 9.81% (inactive).

Regarding `CNCCC(Oc1ccc(C(F)(F)F)cc1)c1ccccc1` (centres undefined), the “activity change, negative = inhibition” value was 33.6% (inactive).

For `OCCN1CCN(CCCN2c3ccccc3Sc3ccc(Cl)cc32)CC1`, the “activity change, negative = inhibition” value was -15.4% (inactive).

On to `N=c1c[n+](N2CCOCC2)[n-]o1`, for which the “activity change, negative = inhibition” value is -14.1% (inactive).

In the case of `Nc1ncnc2c1ncn2[C@@H]1O[C@H](CO)[C@@H](O)[C@H]1O`, the “activity change, negative = inhibition” value was 4.05% (inactive).

As for `CNCC(O)c1ccc(O)c(O)c1` (centres undefined), the “activity change, negative = inhibition” value was -8.91% (inactive).

For `COCCOC(=O)C1=C(C)NC(C)=C(C(=O)OC/C=C/c2ccccc2)C1c1cccc([N+](=O)[O-])c1` (centres undefined), the “activity change, negative = inhibition” value was -9.27% (inactive).

With `CC(C)(C)[C@]1(O)CCN2C[C@H]3c4ccccc4CCc4cccc(c43)[C@@H]2C1`, the Potency result was “inactive and 15.8 µM (active)”.

For the compound `CCN(CC)CCOC(=O)C1(C2CCCCC2)CCCCC1`, the “activity change, negative = inhibition” value is -7.47% (inactive).

For `CN(C)CCCN1c2ccccc2Sc2ccc(Cl)cc21`, the “activity change, negative = inhibition” value is 1.71% (inactive).

Tested on in the next assay: not listed separately
Nature of the assay: Primary qHTS for inhibitors of nuclear receptor binding SET domain protein 2 (NSD2) in an isogenic RCH-ACV NSD2 p.E1099K mutant (9B) (AID 1645876). Also: nearly all actives have a fitted effect of over 70% in size. To be noted: RCH-ACV (leukaemia line) NSD2 E1099K (9B) viability, CellTiter-Glo, 72 h; series mostly up to 44.9 µM; activity change, negative = viability loss: at the top concentration.
In the case of `CN(C)CCOC(C)(c1ccccc1)c1ccccn1` (centres undefined), the “activity change, negative = viability loss” value is -6.33% (inactive).

Consider `C/C(=C(\CCOP(=O)(O)O)SC(=O)c1ccccc1)N(C=O)Cc1cnc(C)nc1N`, for which the activity change, negative = viability loss is 9.34% [at 4.96 µM] (inactive).

Consider `CCOC(=O)c1ccc(O)cc1`, for which the “activity change, negative = viability loss” value was -2.93% (inactive).

Turning to `CCCCCCCCCCCCOS(=O)(=O)O`, the “activity change, negative = viability loss” value is 8.45% (inactive).

Consider `CCN(CC)CCNC(=O)c1c(C)[nH]c(/C=C2\C(=O)Nc3ccc(F)cc32)c1C`, for which the Potency was 3.76 µM (active) and 3.32 µM (active).

`CSc1ccc2c(c1)N(CCC1CCCCN1C)c1ccccc1S2` (centres undefined): the Potency is 5.96 µM (active).

Turning to `CC(=O)Oc1c(C)c(C)c2c(c1C)CC[C@@](C)(CCC[C@H](C)CCC[C@H](C)CCCC(C)C)O2`, the compound was called inactive.

With `Cc1cc2nc3c(=O)[nH]c(=O)nc-3n(C[C@H](O)[C@H](O)[C@H](O)CO)c2cc1C`, the “activity change, negative = viability loss” value is 5.85% [at 17.3 µM] (inactive).

Regarding `CN1CCOC(c2ccccc2)c2ccccc2C1` (centres undefined), the Potency result was “inactive”.

`Cc1ncc([N+](=O)[O-])n1CC(O)CCl` (centres undefined): the “activity change, negative = viability loss” value is 5.55% (inactive).

With `COc1ccc(Cl)cc1C(=O)NCCc1ccc(S(=O)(=O)NC(=O)NC2CCCCC2)cc1`, the “activity change, negative = viability loss” value was -9.24% (inactive).

With `CC1(C)S[C@@H]2[C@H](NC(=O)Cc3ccccc3)C(=O)N2[C@H]1C(=O)O` (tested in a mixture with another compound), the “activity change, negative = viability loss” value was -21% (inactive).

Take `NC(=O)NNc1ccccc1`: the “activity change, negative = viability loss” value was 2.66% (inactive).

Take `CO/N=C(\C(=O)N[C@@H]1C(=O)N2C(C(=O)O)=C(CSc3nc(=O)c(O)nn3C)CS[C@H]12)c1csc(N)n1`: the “activity change, negative = viability loss” value was 1.12% (inactive).

Regarding `OCCN1CCN(CCCN2c3ccccc3Sc3ccc(Cl)cc32)CC1`, the Potency is 8.41 µM (active).

In the case of `O=C(O)c1ccccn1`, the outcome was inactive.

With `CCOc1nc2cccc(C(=O)O)c2n1Cc1ccc(-c2ccccc2-c2nn[nH]n2)cc1`, the Potency entry was “inactive”.

With `Nc1ncnc2c1ncn2[C@@H]1O[C@H](CO)[C@@H](O)[C@H]1O`, the Potency was 9.44 µM (active) and inactive.

Turning to `CCCCCCCCCCCCCCCC(=O)NCCO`, the outcome was inactive.

In the case of `CCCCOc1cc(C(=O)OCCN(CC)CC)ccc1N`, the “activity change, negative = viability loss” value is -27.7% (inactive).

As to `CNCC(O)c1ccc(O)c(O)c1` (centres undefined), the outcome was inactive.

As to `COCCOC(=O)C1=C(C)NC(C)=C(C(=O)OC/C=C/c2ccccc2)C1c1cccc([N+](=O)[O-])c1` (centres undefined), the Potency is 15 µM (active).

Consider `CCN(CC)CCOC(=O)C1(C2CCCCC2)CCCCC1`, for which the “activity change, negative = viability loss” value was -21% (inactive).

For `NCCNCCNCCN`, the “activity change, negative = viability loss” value is 8.35% (inactive).

Take `CN(C)CCCN1c2ccccc2Sc2ccc(Cl)cc21`: the Potency is 15 µM (active).

As to `O=C(O)c1ccccc1O`, the “activity change, negative = viability loss” value is -1.62% (inactive).

Values taken from PubChem BioAssay (NCATS).
